High-throughput results (PubChem BioAssay)
The list is not random: actives were taken first. Their share in the collection is about 6.3%.
ATXN2 expr inh = ATXN2 expression inhibition; HEK-293 ATXN2-luciferase reporter, luminescence, 24 h; Potency, µM (titrated, usually from 57 µM), inactives show at the highest dose activity change, negative = inhibition, usual class: inhibitors; actives 0.72% (n = 360,000); AID 1745845; also: % is scaled to controls: 0 for no effect and ±100 for the full control effect; nearly all actives have a fitted effect of over 55% in size
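ATXN2-luciferase reporter cells (luciferase flanked by upstream and downstream ATXN2 gene portions) were treated 24 h at 37 °C with compounds at up to 57 uM. SteadyGlo luminescence gave expression; GF-AFC fluorescence gave viability.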
HepG2 viability = HepG2 cytotoxicity, counter-screen for TGF-b inhibitors. Potency, µM (highest dose often 46.1 µM), for the others: top-dose activity change, negative = cytotoxicity, actives largely listed as cytotoxic. HepG2 CAGA-GFP viability, ATP luminescence, 18 h. AID 588856. actives 0.76% (n = 410,000)
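CellTiter-Glo luminescence gave cytotoxicity after 18 hours at 37 degrees C. The cells were HepG2 CAGA-GFP in 1% FBS DMEM, stimulated with 500 pg/mL TGF-beta after compound addition. %Activity was normalised to no-cell wells (complete cell-killing) and DMSO (no toxicity), and curves were fitted and classified.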
TGFb inhibitor = blocks TGF-b signaling. actives 1.2% (n = 410,000). Potency, µM (titrated, usually from 46.1 µM), for inactives: at the top dose activity, negative = inhibition, hits mostly inhibitors. HepG2 CAGA-GFP TGF-b/SMAD3 reporter, GFP fluorescence, 18 h; TGF-beta stimulated, 500 pg/mL final. AID 588855; also: % is scaled to controls: 0 for no effect and ±100 for the full control effect; nearly all actives have a fitted effect of over 65% in size
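HEPG2 CAGA-GFP cells (1000/well, DMEM with 1% FBS) were pre-incubated 2 h at 37 degrees C, given compound by pin tool, then stimulated with TGF-beta at 500 pg/mL final for 18 h before per-cell GFP fluorescence imaging.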
VP16 counter = Gal4-VP16 reporter inhibition counter-screen; Potency, µM (top dose mostly 53.6 µM), inactives show at the highest dose activity, negative = inhibition, usual class: inhibitors; Drosophila S2 Gal4-VP16 UAS-luciferase, luminescence, 20 h; actives 3.5% (n = 310,000);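 also: Gal4-VP16 expression switched on by copper sulfate through the metallothionein promoter; % is scaled to controls: 0 for no effect and ±100 for the full control effect; nearly all actives have a fitted effect of over 50% in size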
RORgamma inh = blocks mouse ROR gamma transcriptional activity; actives 5.4% (n = 310,000); Drosophila S2 Gal4-RORgamma UAS-luciferase reporter, 20 h; Potency, µM (titrated, usually from 53.6 µM), without a hit: top-dose activity change, negative = inhibition, most hits filed as inhibitors; AID 2551; P51450; also: % is scaled to controls: 0 for no effect and ±100 for the full control effect; nearly all actives have a fitted effect of over 60% in size
Target sequence (P51450 whole entry, looked up, the tested form may be a part): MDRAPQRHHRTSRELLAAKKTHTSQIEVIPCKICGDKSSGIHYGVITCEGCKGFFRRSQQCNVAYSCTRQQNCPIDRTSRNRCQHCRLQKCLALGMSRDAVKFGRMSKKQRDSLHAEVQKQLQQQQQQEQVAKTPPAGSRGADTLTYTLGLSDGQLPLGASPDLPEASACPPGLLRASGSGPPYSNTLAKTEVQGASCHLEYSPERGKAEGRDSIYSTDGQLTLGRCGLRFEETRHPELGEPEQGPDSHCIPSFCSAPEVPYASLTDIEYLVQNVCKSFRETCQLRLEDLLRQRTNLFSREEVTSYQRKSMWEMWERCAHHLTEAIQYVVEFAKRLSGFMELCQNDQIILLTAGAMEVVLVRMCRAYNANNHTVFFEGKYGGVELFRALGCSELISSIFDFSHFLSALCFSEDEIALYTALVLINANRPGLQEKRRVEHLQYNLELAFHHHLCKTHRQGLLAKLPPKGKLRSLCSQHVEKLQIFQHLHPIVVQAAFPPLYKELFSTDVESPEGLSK
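Luciferase reporter read in Schneider cells carrying Gal4-RORγ (mouse) and UAS-Photinus luciferase; cells given compound 1 h before 700 uM copper sulfate induction, then incubated 20 h at ambient temperature.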
ATXN viability = cell viability loss in ATXN counter-screen; S2 cells (HEK-293 line with an ATXN2-luciferase reporter) viability, CellTiter-Fluor protease fluorescence, 24 h; Potency, µM (top dose mostly 56.7 µM), most hits filed as cytotoxic; actives 0.49% (n = 400,000); also: nearly all actives have a fitted effect of over 40% in size
The depositor's hits bear a star; i = inactive; u = inconclusive; x = not tested or not shown; [ ] = remark or other dose. Calls follow the shape of the dose curve; as a rule, active = well fitted curve in the direction sought with a large enough effect; inconclusive = small, poorly fitted or top-dose-only effect, or another doubt; inactive = no such curve, though single readings can be large; an effect the other way counts as inactive or inconclusive. Potency is read from the fitted curve at half-maximal effect.

SMILES | ATXN2 expr inh | HepG2 viability | TGFb inhibitor | VP16 counter | RORgamma inh | ATXN viability
O=C(Nc1cccc2cccnc12)c1cccc([N+](=O)[O-])c1 | 41% | -26% | -3% | x | x | u
N/C(COc1ccccc1)=N\NC(=O)c1cccnc1Oc1ccccc1 | 3% | -5% | -8% | 1.4µM* | u | i
Cc1ccccc1NC(=O)Nc1nc(C2CCC(=O)N2)cs1 (configuration not stated) | 0% | -25% | -4% | x | x | i
O=[N+]([O-])c1cc(S(=O)(=O)NCCN2CCOCC2)ccc1Sc1nnnn1-c1ccccc1 | -31% | -119% | u | 20µM* | 11µM* | u
Cn1c(-c2cnn(-c3ccccc3)c2N)n[nH]c1=S | x | -13% | 0% | -8% | -38% | i
CC(=O)NC(c1ccc(C)cc1)c1cc(Cl)c2cccnc2c1O (configuration not stated) | 11µM* | -23% | u | 0.63µM* | 1.1µM* | i
Cc1ccc(S(=O)(=O)/N=C2\C=C(Nc3cccc(C(=O)O)c3)C(=O)c3ccccc32)cc1 | u | -111% | 13µM* | u | 16µM* | u
Cc1cnc2c(C)cccc2c1/C=C/c1ccc(N(C)C)cc1 | x | -32% | u | x | x | x
Cn1c(SCc2ccc(Cl)cc2)nnc1-c1ccc(NC(=O)CCc2ccccc2)cc1 | x | 8% | -2% | x | x | x
Cc1nc(C(=O)NCC(=O)O)c(O)c2ccc(Oc3ccccc3)cc12 | 23% | x | x | x | x | x
Cn1nc(CC(=O)Nc2ccc(N3CCN(C(=O)OC(C)(C)C)CC3)cc2)c2ccccc2c1=O | -22% | 3% | 1% | 2.5µM* | u | i
COc1ccc(C(=O)/C=C/c2ccc(OC(=O)c3cc(OC)c(OC)c(OC)c3)cc2)cc1 | -21% | -30% | -28% | 7.1µM* | 1.8µM* | u
COc1ccc(OC)c(/C=C(\C#N)c2nc(-c3ccc(F)cc3)cs2)c1 | x | -16% | 85% | x | x | x
CCOC(=O)Cc1nn(Cc2nc(-c3ccc(C#N)cc3)cs2)c(=O)c2ccccc12 | u | -77% | -26% | 6% | 21% | u
Cc1occc1C(=O)NNC(=S)NC(=O)COc1ccc(Cl)cc1Cl | -10% | -3% | -8% | u | 16µM* | i
COC(=O)NCc1ccc2c(c1)OCO2 | 0% | 1% | u | -2% | -5% | u
Cc1ncc2c(c1CNC(=O)/C=C/c1cccs1)CCN(C(=O)c1ccc3c(c1)OCCO3)C2 | x | x | x | x | x | i
O=C1CCC2S/C(=C/Nc3ccc(C(F)(F)F)cc3)C(=O)N12 (configuration not stated) | 2.8µM* | -2% | -4% | u | 1.3µM* | i
c1ccc(CNc2ccc3ccccc3n2)nc1 | 9% | -9% | -16% | u | 10µM* | i
CS(=O)(=O)Nc1ccc(Cc2ccc(NS(C)(=O)=O)cc2)cc1 | -9% | -18% | -17% | u | 36% | i
NNC(=O)c1cccc(COc2ccc(Br)cc2)c1 | -34% | -8% | -3% | -97% | u | i
CC(=Nc1ccc(O)cc1)c1sc2ccccc2c1O | 59% | -24% | 6% | -11%[0.365 µM] | 19% | i
Cc1cc(C)nc(N/N=C/c2cc(Br)ccc2O)n1 | u | -19% | u | 18µM* | 3.2µM* | i
O=S(=O)(c1ccc(Cl)cc1)N1CCN(c2nc(-c3cccc(Br)c3)nc3ccccc23)CC1 | x | 8% | -3% | x | x | x
CC(C)(C)n1ncc2c(=O)n(Cc3cccc(OC(F)(F)F)c3)cnc21 | x | -36% | u | x | x | x
O=C(COC(=O)c1ccccn1)Nc1nc(-c2cccc([N+](=O)[O-])c2)cs1 | 18% | -28% | -17% | 35µM* | 13µM* | i
